For part of these data: Results with a measured potency or affinity are listed apart. Peptide text beside a SMILES is read from it.

One may read the inhibition as the change of the read-out against control, counted positive when it falls.

One assay in a line: polyglutamine-triggered caspase-3 activation inhibitors, cell-based (AID 1583). The following applies: polyglutamine-induced caspase-3 activation, cell assay; stronger effect = higher value;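 tested at 10 µM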.
For `CC1CC2C3CCC4=CC(=O)C=CC4(C)[C@@]3(F)C(O)CC2(C)[C@@]1(O)C(=O)CO` (some centres undefined), the inhibition came to 7.1%.

With `NCC1OC(OC2C(N)CC(N)C(OC3OC(CO)C(O)C(N)C3O)C2O)C(N)C(O)C1O` (centres undefined), the inhibition came to 27.6%.

For the compound `NCCCCC(N)C(=O)NCC(=O)NC(Cc1cnc[nH]1)C(=O)NC(CCCCN)C(=O)O` (centres undefined) (H-KGHK-OH; configuration not given here), the inhibition was -1.51%.

As for `NCC1CCC(N)C(OC2C(N)CC(N)C(OC3OC(CO)C(O)C(N)C3O)C2O)O1` (centres undefined), the inhibition was -33.2%.

Take `O=c1c(O)cc2c(O)oc3c(=O)c(O)cc4c3c2c1CC=4O`: the inhibition was -1.16%.

In the case of `CC(NC(=O)C(NC(=O)OCc1ccccc1)C(C)C)C(=O)NC(CC(=O)O)C(=O)OC(F)F` (centres undefined), the inhibition is 59.7%.

For the compound `CC(=O)N[C@@H](Cc1c[nH]c2ccccc12)C(N)=O`, the inhibition came out at 11.7%.

For the compound `COc1ccc2c(c1OC)C(=O)O[C@H]2[C@@H]1c2ccccc2CCN1C`, the inhibition is 69.2%.

Consider `CC[C@@H](C(=O)C(C)[C@@H](O)[C@H](C)CCc1ccc(C)c(O)c1C(=O)O)C1OC(CC)(C2CC[C@](O)(CC)[C@H](C)O2)C[C@@H]1C` (some centres undefined), for which the inhibition came out at 75.5%.

Regarding `CCCCC(=O)OC1(C(=O)CO)C(C)CC2C3CCC4=CC(=O)C=CC4(C)[C@@]3(F)[C@@H](O)CC21C` (some centres undefined), the inhibition stood at 9.05%.

Consider `CC(=O)C1CCC2C3CC=C4CC(OS(=O)(=O)O)CC[C@]4(C)C3CC[C@]12C` (some centres undefined), for which the inhibition is -1.98%.

As to `CC[C@@]1(O)C[C@H](OC2CC(N(C)C)C(OC3CC(O)C(OC4CCC(=O)C(C)O4)C(C)O3)C(C)O2)c2c(cc3c(c2O)C(=O)c2c(O)cccc2C3=O)[C@H]1C(=O)OC` (some centres undefined), the inhibition was -23.8%.

Turning to `C=C1C(=O)OC2C1CCC1(C)CCC=C(C)C21` (centres undefined), the inhibition worked out at 56%.

The next assay in a line: suppressors of polyQ aggregation in yeast, 75Q-TubU reporter (AID 1593). The settings on record: Yeast 75Q polyglutamine aggregation reporter.
With `CC1CC2C3CCC4=CC(=O)C=CC4(C)[C@@]3(F)C(O)CC2(C)[C@@]1(O)C(=O)CO` (some centres undefined), the score came to 1.26.

`NCC1OC(OC2C(N)CC(N)C(OC3OC(CO)C(O)C(N)C3O)C2O)C(N)C(O)C1O` (centres undefined): the score turned out to be 0.94.

Consider `NCCCCC(N)C(=O)NCC(=O)NC(Cc1cnc[nH]1)C(=O)NC(CCCCN)C(=O)O` (centres undefined) (H-KGHK-OH; configuration not given here), for which the score was determined as 2.04.

In turn, `NCC1CCC(N)C(OC2C(N)CC(N)C(OC3OC(CO)C(O)C(N)C3O)C2O)O1` (centres undefined) yielded a score of 0.99.

Turning to `O=c1c(O)cc2c(O)oc3c(=O)c(O)cc4c3c2c1CC=4O`, the score was -1.91.

Consider `CC(NC(=O)C(NC(=O)OCc1ccccc1)C(C)C)C(=O)NC(CC(=O)O)C(=O)OC(F)F` (centres undefined), for which the score was 1.09.

Regarding `CC(=O)N[C@@H](Cc1c[nH]c2ccccc12)C(N)=O`, the score is 1.31.

Compound `COc1ccc2c(c1OC)C(=O)O[C@H]2[C@@H]1c2ccccc2CCN1C` had a score of 1.08.

`CC[C@@H](C(=O)C(C)[C@@H](O)[C@H](C)CCc1ccc(C)c(O)c1C(=O)O)C1OC(CC)(C2CC[C@](O)(CC)[C@H](C)O2)C[C@@H]1C` (some centres undefined) registered a score of 1.

Regarding `CCCCC(=O)OC1(C(=O)CO)C(C)CC2C3CCC4=CC(=O)C=CC4(C)[C@@]3(F)[C@@H](O)CC21C` (some centres undefined), the score was -0.8.

`CC(=O)C1CCC2C3CC=C4CC(OS(=O)(=O)O)CC[C@]4(C)C3CC[C@]12C` (some centres undefined): the score turned out to be 0.85.

On to `CC[C@@]1(O)C[C@H](OC2CC(N(C)C)C(OC3CC(O)C(OC4CCC(=O)C(C)O4)C(C)O3)C(C)O2)c2c(cc3c(c2O)C(=O)c2c(O)cccc2C3=O)[C@H]1C(=O)OC` (some centres undefined), for which the score came out at 0.51.

`C=C1C(=O)OC2C1CCC1(C)CCC=C(C)C21` (centres undefined) yielded a score of 0.7.

The nature of a further assay: rescue of polyQ-huntingtin neuronal dysfunction in worms, whole organism, C. elegans mechanosensory neurons, N-terminal huntingtin (AID 1599). The following applies: touch response, stronger effect = higher value.
The compound `CC1CC2C3CCC4=CC(=O)C=CC4(C)[C@@]3(F)C(O)CC2(C)[C@@]1(O)C(=O)CO` (some centres undefined) returned a rescue above control of 8.02.

With `NCC1OC(OC2C(N)CC(N)C(OC3OC(CO)C(O)C(N)C3O)C2O)C(N)C(O)C1O` (centres undefined), the rescue above control was -18.

For `NCCCCC(N)C(=O)NCC(=O)NC(Cc1cnc[nH]1)C(=O)NC(CCCCN)C(=O)O` (centres undefined) (H-KGHK-OH; configuration not given here), the rescue above control is 2.83.

For the compound `NCC1CCC(N)C(OC2C(N)CC(N)C(OC3OC(CO)C(O)C(N)C3O)C2O)O1` (centres undefined), the rescue above control is -7.39.

On to `O=c1c(O)cc2c(O)oc3c(=O)c(O)cc4c3c2c1CC=4O`, for which the rescue above control is -6.17.

For `CC(NC(=O)C(NC(=O)OCc1ccccc1)C(C)C)C(=O)NC(CC(=O)O)C(=O)OC(F)F` (centres undefined), the rescue above control was -1.19.

As to `CC(=O)N[C@@H](Cc1c[nH]c2ccccc12)C(N)=O`, the rescue above control was 23.8.

Regarding `COc1ccc2c(c1OC)C(=O)O[C@H]2[C@@H]1c2ccccc2CCN1C`, the rescue above control was -8.02.

For the compound `CC[C@@H](C(=O)C(C)[C@@H](O)[C@H](C)CCc1ccc(C)c(O)c1C(=O)O)C1OC(CC)(C2CC[C@](O)(CC)[C@H](C)O2)C[C@@H]1C` (some centres undefined), the rescue above control came out at 0.

Regarding `CCCCC(=O)OC1(C(=O)CO)C(C)CC2C3CCC4=CC(=O)C=CC4(C)[C@@]3(F)[C@@H](O)CC21C` (some centres undefined), the rescue above control is -0.98.

Compound `CC(=O)C1CCC2C3CC=C4CC(OS(=O)(=O)O)CC[C@]4(C)C3CC[C@]12C` (some centres undefined) had a rescue above control of 6.71.

In turn, `CC[C@@]1(O)C[C@H](OC2CC(N(C)C)C(OC3CC(O)C(OC4CCC(=O)C(C)O4)C(C)O3)C(C)O2)c2c(cc3c(c2O)C(=O)c2c(O)cccc2C3=O)[C@H]1C(=O)OC` (some centres undefined) displayed a rescue above control of 0.

In turn, `C=C1C(=O)OC2C1CCC1(C)CCC=C(C)C21` (centres undefined) registered a rescue above control of 5.32.
